# Hit rate of the full screen: of about 48,000 compounds, about 13,000 (27%) showed an effect of 50% or more. This is one part of the list.
# System: Wolbachia pipientis
# Assay: Anti-Wolbachia Cell-Based Screen
# Format: functional
# Design: scale not given: in the data most compounds retested in dose-response had high values
# Details: 5 µM
row,Structure (SMILES),Percent Effect [%]
1,CCS(=O)(=O)N1CCC2(CN(c3cccc(F)c3)C(=O)CN2C)C1.O=C(O)C(F)(F)F (stereo not drawn),7.629
2,CC(Sc1nnc(C2CC2)n1CC(N)=O)c1ccc(F)cc1F (stereo not drawn),-10.03
3,OC1CCCN(Cc2ccc(F)c3cccnc23)C1 (stereo not drawn),11.38
4,CN(Cc1nc(-c2cccnc2)no1)C(=O)c1c2c(nn1C)CCCC2,-6.1
5,O=C(NCCn1ccc(-c2ccccn2)n1)C1CCC1,100.8
6,Cc1ccc(NC(=O)CNC(C)CN2CCOCC2)c(F)c1 (stereo not drawn),11.35
7,Cc1nc(N(C)CCCc2nccn2C)c2c(C)nn(C)c2n1,-2.28
8,CNC(=O)c1cc2c(nc1NCC(C)C)CCN(S(C)(=O)=O)CC2,-6.713
9,Cc1ccc(S(N)(=O)=O)cc1C(=O)NC1CCCC1,60.38
10,CCC(=O)c1ccc(OCC(=O)NC(C)c2nnc(C)[nH]2)cc1 (stereo not drawn),8.329
11,COc1ccc(S(=O)(=O)NCC(c2cccn2C)N(C)C)cc1F (stereo not drawn),1.104
12,COCCn1ccnc1CN(Cc1ccccn1)CC(C)C,-12.4
13,COc1cccc(OCC2CCCN(C(=O)c3ncoc3C3CC3)C2)c1 (stereo not drawn),-37.79
14,CCC(=O)N1CCN(Cc2cc(-c3ccncc3)nn2C)CC1,-2.828
15,CCc1nnc(CN2CCC(C3CCCCCN3C(C)=O)CC2)o1.Cl (stereo not drawn),2.52
16,COCCNc1ccc(CC2CCCN(C3CCOCC3)C2)nn1 (stereo not drawn),121.9
17,COC1CN(C(=O)CC2CCCC2)CCC(=O)N(C)c2ccccc21 (stereo not drawn),101.3
18,Cc1cccc(N2CCN(C(=O)C3CC4(CCNCC4)CN3)CC2)n1 (stereo not drawn),-9.883
19,COCCOc1ccc(S(=O)(=O)Nc2cccc(O)c2F)cc1C,-10.79
20,O=C(O)C1(Oc2ccc3ccccc3c2)CCN(c2ccncc2)CC1,-19.78
21,OCC(O)CSCc1cn(-c2ccc(Cl)c(Cl)c2)nn1 (stereo not drawn),-1.515
22,NC(=O)c1nc(-c2ccc(Cl)cc2Cl)oc1N,118.4
23,N#Cc1ccnc(N2CCN(C(=O)c3ccc4c(c3)CCO4)CC2)c1,2.896
24,CC(C)(C)n1nnnc1CN(CCc1ccccc1)Cc1ccccc1,189.2
25,Cc1cccc(OCCNC(=O)C(C)S(=O)(=O)C2CCCC2)c1 (stereo not drawn),-6.282
26,Cc1cc(-c2nccs2)nc(C2CCN(Cc3ccc(F)cc3)CC2)n1.Cl,104.7

row,Structure (SMILES),Percent Effect [%]
1,Cl.Cl.O[C@@H]1C[C@@](CNCc2ccc(Cl)cc2)(COc2cccnc2)C[C@@H]1O,-11.4
2,CC(C)CN(Cc1ccccn1)Cc1ccccc1OCC(=O)O,7.517
3,Cc1c(C)c2c(c(C)c1O)CC[C@](C)(C(=O)O)O2 [(R)-TROLOX],132.5
4,CCc1ccc(CN(C)C(=O)c2ccc(CSc3nnc[nH]3)o2)nc1,-27.23
5,CS(=O)(=O)N1CCC(C(=O)NC(Cc2ccsc2)c2nccs2)CC1 (stereo not drawn),-7.112
6,Cc1ncnc2c1CCN(CC(=O)N(C)C)CC2.O=C(O)C(F)(F)F,112
7,CCC1CCCN(Cc2nc3ccccc3c(=O)[nH]2)C1 (stereo not drawn),-14.75
8,CN(C)c1ncnc2c1CCN(c1cc(C(F)(F)F)ncn1)CC2,-1.194
9,Cn1cc(NC(=O)c2ccccn2)cc(Br)c1=O,3.766
10,O=S1(=O)NC2(CCCN(Cc3ccc(F)cc3)C2)COc2ccccc21 (stereo not drawn),98.49
11,Cc1nc(-c2ccccc2)sc1C(=O)N(C1CC1)C1CC(=O)NC1=O (stereo not drawn),-7.701
12,CCN(CC)Cc1cc(C(=O)N2CC[C@@]3(O)CCCC[C@H]3C2)c(C)o1,-6.043
13,COc1cccc(-c2noc(C3CCN(Cc4cn(C)nc4C)C3)n2)c1 (stereo not drawn),-2.203
14,COc1ccncc1NC(=O)c1[nH]nc(C(C)C)c1Br,-9.572
15,CS(=O)(=O)NC1CCCN(C(=O)Nc2cccnc2)C1 (stereo not drawn),122.7
16,Cc1ccc(-c2nc(C(=O)N3CCCCC3CNS(C)(=O)=O)cs2)cc1 (stereo not drawn),5.411
17,CC(C)n1nc(CNc2ncccn2)c2c1CN(S(C)(=O)=O)CC2,3.209
18,CCOc1ccc(CCCC(=O)N2CCC(c3nnn[nH]3)CC2)cc1C,92.44
19,COC(=O)CNC(=O)CSCc1nc(O)c2cc(C(C)C)sc2n1,2.369
20,COc1ccccc1Oc1ncccc1CNC(=O)C(C)N1CCCC1 (stereo not drawn),-2.64
21,Cn1ccc2c(-c3cc(N4CCOCC4)ncn3)ccnc21,96.13
22,NS(=O)(=O)CCNC(=O)c1cc2cccc(F)c2o1,-1.054
23,CCCn1ncc(-c2nc3c(cnn3CC)[nH]2)c1C,-25.23
24,CNC(=O)CC1CC2(CCN(c3ncccn3)CC2)c2ccccc21.O=C(O)C(F)(F)F (stereo not drawn),-15.28
25,Cc1csc2ncc(-c3ccnc(NC4CCOCC4)n3)c(=O)n12,88.01
26,Cn1cccc1C(=O)N1C[C@@H]2CCN(c3cccnc3)C[C@@H]2C1.O=C(O)C(F)(F)F,-18.75

row,Structure (SMILES),Percent Effect [%]
1,O=C(O)C(F)(F)F.O=C(O)C(F)(F)F.O=C(O)C(F)(F)F.c1cncc(COCC2CN(Cc3cccnc3)Cc3ccnn3C2)c1 (stereo not drawn),11.05
2,Cc1ccc([C@@H]2CN(C(=O)c3csc(C)n3)C[C@H]2NC(=O)C2CC2)cc1,-2.75
3,COCCOc1ccc(CNc2cnc3ccccc3n2)cn1,132.7
4,O=C(CN1CCC2(CCCCC2)C1)NCC(F)(F)F,-17.09
5,Cc1nc([C@@H]2C[C@@H]3CCN(C(=O)Cc4ccsc4)C[C@H]3O2)no1,-14.45
6,CC(C)c1nc(CC(=O)Nc2nc(CN3CCCCCC3)cs2)cs1,13.84
7,COc1ccc(C(=O)NCC(c2cccn2C)N2CCCC2)c(OC)c1 (stereo not drawn),6.724
8,CN(Cc1csc(-c2cccs2)n1)Cc1ncccc1C(=O)O,6.204
9,CN(C)c1cccc(C(=O)Nc2cnn(Cc3ccccn3)c2)c1,-6.173
10,COc1ccc(C)cc1NC(=O)Nc1cnc(N2CCN(C)CC2)nc1,-7.75
11,CC1c2ncc(COc3cccnc3)n2CCN1Cc1cnn(C)c1.O=C(O)C(F)(F)F.O=C(O)C(F)(F)F (stereo not drawn),101.1
12,Cc1oc(C)c(C(=O)N2CCN(Cc3cscn3)CC2)c1C,159.3
13,COc1ccc(S(=O)(=O)NCC(C)(O)c2cccs2)cc1Cl (stereo not drawn),0.9761
14,O=C1N[C@H]2OCCC[C@H]2[C@H](c2ccccc2)N1,111.8
15,O=C(C[S+]([O-])Cc1cccc(Cl)c1)NC1CCCC1 (stereo not drawn),-4.291
16,COc1ccc(C(CNC(=O)Nc2cn[nH]c2)N2CCOCC2)cc1 (stereo not drawn),-0.482
17,CC(=O)Nc1ccc2nc(-c3nccn3CC(C)(C)CO)ccc2c1,3.908
18,CSc1cccc(CN(C)C(=O)Nc2nc(C)n(C)n2)c1,2.052
19,CCc1c(C)nn2c(O)cc(C3CCN(C(=O)C4CC4)C3)nc12 (stereo not drawn),96.58
20,COc1ccc(CNc2c(C)nn(C(C)C)c2C)cc1OC.Cl,8.952
21,CCCNC(=O)CNc1ccc(C(=O)N2CCCCC2C)cc1C (stereo not drawn),-8.167
22,CC(C)c1nn(C)c(N2CCOCC2)c1CNCCS(C)(=O)=O,-4.469
23,Cc1nn(C)cc1CN(C)Cc1cc2c(cc1OC(F)F)OCO2,5.231
24,N#CC1C(=O)Nc2c(cnn2C2CCCC2)C12CCCCC2 (stereo not drawn),30.08
25,COc1ccc(C2CCCN2C(=O)c2ccc(=O)n(C)c2)cc1OC (stereo not drawn),-4.846
26,Cc1nn(C)c(C)c1CCC(=O)NCC1(C(N)=O)CCOCC1,112

row,Structure (SMILES),Percent Effect [%]
1,CC1C(=O)Nc2cccnc2N1S(=O)(=O)c1cc(F)cc(F)c1 (stereo not drawn),-12.84
2,CNC(=O)NC(=O)CN1CCN(CC(F)(F)F)CC1(C)C,-1.445
3,Cc1cc(-c2c[nH]nc2C2CCCCN2C(=O)c2ccccc2)on1 (stereo not drawn),116.8
4,CCc1ncncc1C(=O)N1CCN(Cc2c(C)noc2C)CC1,-0.7919
5,Cc1noc(C)c1CCC(=O)N[C@@H]1CC[C@@H](Oc2cccnc2)[C@@H]1O,106.7
6,CCCN1CCC(Nc2nc(C)ns2)CC1,-28.04
7,Cc1cc(C)c(CCNC(=O)NCCCC(N)=O)c(C)c1,-1.921
8,COc1ccccc1C(=O)N1CC2(COC(C)(C)OC2)C1,-9.843
9,NC(=O)C1CCN(CCCNC(=O)Nc2nncs2)CC1,106.6
10,Cc1nc(N2C[C@@H](CN3CCCN(C)CC3)[C@@H](CO)C2)c2ccsc2n1,13.06
11,NC(=O)C1CCN(Cc2ccc(S(=O)(=O)N3CCCC3)o2)CC1,-8.364
12,CC(NC(=O)N(C)CCCOc1ccc(F)cc1)c1nncn1C (stereo not drawn),8.721
13,Cc1ccc(NC(=O)CNC(C)CN2CCCCC2)c(F)c1 (stereo not drawn),7.732
14,CN1CCOC(CNCc2coc(-c3ccccc3)n2)C1 (stereo not drawn),-3.46
15,Cc1cc2c(c(-c3c[nH]c(C)n3)c1)OC(CN)C2 (stereo not drawn),10.27
16,CS(=O)(=O)NCC1CCCCN1C(=O)c1ccc(Br)s1 (stereo not drawn),-1.817
17,CN(CCCc1nccn1C)C(=O)C1CCN(C(=O)C2CCCC2)CC1,-7.854
18,CNC(=O)c1sc(C2CCCC2)nc1C,1.771
19,CCc1ccc2c(C3CN(C(C)=O)C3)ncn2c1,-3.623
20,Cc1ccc(CCNC(=O)N2CCC(Cc3cnn(C)c3)C2)cn1 (stereo not drawn),129.7
21,Cc1ccc(-c2cn(C3CCN(C(=O)[C@H]4CCCO4)CC3)nn2)cc1,-12.17
22,Cc1cc(S(=O)(=O)NCc2cccc(C(=O)N3CCCC3)c2)c(C)s1,10.27
23,CSc1sc(NC(=O)Cc2c(C)nc(C)[nH]c2=O)nc1C,-3.918
24,COc1ccc(Cc2nnc3n2N=C(C(C)(C)C)CS3)cc1,3.244
25,CC(C)COCC(NC(=O)c1ccccn1)c1ccco1 (stereo not drawn),12.33

# From ChEMBL document CHEMBL3988442, “University of Dundee, Small-Polar-MMV Screening Library” (2021)
